# Source: PubChem BioAssay (several laboratories)
# S1P4 ag: activates the human S1P4 receptor; O95977; S1P4-expressing cell line, agonist reporter assay; activation, % at 4.98 µM; 220,000 tested, 0.35% active; in the data active = activation above about 11%;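 note: 0% = DMSO vehicle and 100% = reference agonist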
# PGE2 EP2 inh: EP2 receptor (human) inhibition | P43116 | C6 glioma cells expressing human EP2, cAMP TR-FRET; cells stimulated with saturating PGE2 | inhibition, % at 25 µM | 260,000 tested, 0.52% active | AID 1422;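 active = percent inhibition above 40 after rounding to a whole number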;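 note: rat C6 glioma host cells with rolipram phosphodiesterase inhibitor present; the protocol text gives 20 µM as final concentration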
# Target sequence (P43116 whole entry, looked up): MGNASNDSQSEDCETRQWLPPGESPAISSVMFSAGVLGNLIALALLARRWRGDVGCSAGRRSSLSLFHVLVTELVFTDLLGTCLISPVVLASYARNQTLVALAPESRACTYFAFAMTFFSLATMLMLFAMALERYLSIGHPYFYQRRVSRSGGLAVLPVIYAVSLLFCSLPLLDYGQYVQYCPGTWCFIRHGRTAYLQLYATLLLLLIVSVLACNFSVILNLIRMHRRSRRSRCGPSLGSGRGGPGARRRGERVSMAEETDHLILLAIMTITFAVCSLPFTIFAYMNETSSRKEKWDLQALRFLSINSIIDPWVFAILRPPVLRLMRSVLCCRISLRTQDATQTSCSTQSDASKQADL
# EP2 modulator: EP2 receptor (human) modulation. induction, % at 25 µM. AID 940. 260,000 tested, 0.83% active. EP2-expressing cells, cAMP HTRF FRET, PGE2 co-stimulation. P43116;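 active = compounds whose cAMP rise, as percent of the full-agonist control response, exceeds 60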;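 note: rat C6 glioma line stably carrying human EP2 under a CMV promoter; the protocol text gives 20 µM as final concentration; 100% = response of wells given 1 µM PGE2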
# S1P4 antag: antagonists of human S1P4 receptor; S1P4-expressing cells, antagonist mode, reporter read-out; inhibition, % at 4.98 µM; 220,000 tested, 0.26% active; in the data active = inhibition above about 29%;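 note: 0% = wells stimulated with agonist and 100% = vehicle wells without agonist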
# S1P3 antag-1: antagonists of human S1P3 receptor; Q99500; inhibition, % at 4.98 µM; AID 485; CHO S1P3 NFAT-BLA reporter, FRET fluorescence, antagonist mode; 170,000 tested, 0.27% active;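 active = inhibition above the plate cutoff, the mean inhibition of test wells on that plate plus 3 SD, cut at about 28% in these data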;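 note: cells challenged with S1P at its EC80 of 0.8 µM; blue over green emission ratio from cleaved BLA substrate after 4 h stimulation; 0% = S1P-stimulated wells and 100% = unstimulated DMSO-only wells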
# S1P3 antag-2: human S1P3 receptor antagonism, confirmation | inhibition, % at 4.98 µM | CHO S1P3 NFAT-BLA reporter, FRET, antagonist mode | 240 tested, 30% active | shares compounds with S1P3 antag-1;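 active = inhibition above the hit threshold that was computed for the earlier primary screen, cut at about 30% in these data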;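 note: 0% = S1P-stimulated wells and 100% = unstimulated DMSO-only wells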
# Active calls of the source: *; nt = not tested or not shown. Most compounds without a hit are left out; they make up all but 1.9% or so of the library.
SMILES,S1P4 ag,PGE2 EP2 inh,EP2 modulator,S1P4 antag,S1P3 antag-1,S1P3 antag-2
COc1c(F)c(F)c(C(=O)Nc2ccc(-c3nc4ccccc4[nH]3)cc2)c(F)c1F,-0.1,4.8,-57.7,-10.0,28.3*,19.2
CCCCN1/C(=C/c2ccc3ccccc3[n+]2CC)Sc2ccccc21,-2.5,11.9,-66.2,-17.8,30.4*,20.6
Cc1cccc2cc(CN(CCCO)C(c3nnnn3C(C)(C)C)C(C)C)c(=O)[nH]c12 (centres undefined),nt,14.8,-12.8,nt,nt,nt
Cc1cc(C)c2cc(C)c(SCC(N)=O)nc2c1,nt,6.3,-2.8,nt,nt,nt
Cc1nnc(SCC(=O)Nc2nc(C(C)(C)C)cs2)[nH]c1=O,nt,13.8,-63.0,nt,nt,nt
CCN1/C(=C/c2ccc3cc(C)ccc3[n+]2CC)Sc2cc(C)ccc21,-1.0,80.3*,-71.9,-10.0,38.6*,21.4
CCCc1ccc(-c2ccc(/C=C/C(=O)O)cc2)nc1,-0.7,4.8,15.8,-7.5,-10.8,nt
O=C(CSc1nc(C2CCCCC2)n(-c2ccccc2)n1)NCC(F)(F)F,-1.4,-0.6,24.2,-11.3,51.2*,-5.1
CCCc1nc(C(C)(C)O)c(C(=O)OCc2oc(=O)oc2C)n1Cc1ccc(-c2ccccc2-c2nn[nH]n2)cc1,nt,10.0,21.2,nt,nt,nt
Cn1c(SCc2ccccc2)nnc1-c1ccc2nonc2c1,0.5,11.2,-8.1,-7.1,29.5*,-11.1
CCOc1ccc(-n2c(C)nc3c(cnn3-c3ccc(Cl)cc3)c2=O)cc1,-1.2,20.4,30.0,-24.3,-20.6,nt
O=C(COc1ccc(S(=O)(=O)N2CCCC2)cc1)Nc1ccc(F)cc1F,nt,9.3,-30.0,nt,nt,nt
CCCCSc1nnc(CSc2ncccn2)n1C,1.0,6.8,20.9,-8.9,29.4*,-5.0
COc1ccc2[nH]c3c(N4CCc5ccccc5C4)ncnc3c2c1,0.2,16.4,-47.0,1.3,30.9*,24.5
c1ccc(Cc2nnc3n2N=C(c2ccccc2)CS3)cc1,0.7,13.7,35.4,-6.3,29.0*,-10.0
O=C(CSC1=NS(=O)(=O)c2ccccc21)Nc1ccccc1,1.1,17.3,-19.9,-7.7,-40.1,nt
CCn1c(SCC(=O)c2ccc(C)cc2C)nnc1-c1ccco1,nt,11.5,-47.0,nt,nt,nt
Cc1ccccc1C(=O)N1CCN(c2ccc(NC(=O)c3ccc4c(c3)OCO4)cc2)CC1,0.6,17.8,-6.5,-4.3,29.7*,36.0*
O=C(c1cc(C(=O)N2CCOCC2)c2nc3ccccc3n2c1)c1cc(Cl)cc(Cl)c1O,-1.3,11.1,17.7,-41.7,30.9*,-18.4
CC(C)c1ccc(NCCC(=O)c2cccs2)cc1,-2.2,5.7,1.5,-1.3,29.7*,4.4
CCC(=O)N1CCc2cc(C(O)CN3CCCCC3)ccc21 (centres undefined),nt,4.5,-3.8,nt,nt,nt
COc1ccc(-c2nnc(SCC(=O)N3c4ccccc4CC3C)o2)cc1OC (centres undefined),nt,3.2,-14.8,nt,nt,nt
O=C(Cc1ccccc1)Nc1ccccc1N1CCCC1,1.0,6.2,4.0,-43.0,-10.2,nt
COc1cc(/C=C(/C#N)C(=O)c2c(C)[nH]c3ccccc23)ccc1OCC#N,1.2,3.6,2.6,2.9,30.4*,-6.5
CCc1ccc(S(=O)(=O)/N=C2\C=CC(=O)c3ccccc32)cc1,-0.7,23.4,18.2,-6.2,-26.5,nt
SMILES,S1P4 ag,PGE2 EP2 inh,EP2 modulator,S1P4 antag,S1P3 antag-1,S1P3 antag-2
O=C(NC1CCCC1)c1cc(COc2ccc3ncccc3c2)on1,-0.4,9.5,-19.0,-4.6,34.7*,5.8
CC1(C)OC(=O)C(=CNCCc2ccc(O)cc2)C(=O)O1,1.2,6.4,-9.6,-13.8,28.4*,-18.7
Cc1sc(NC(=O)C2C3CCC(O3)C2C(=O)O)nc1-c1ccc(CC(C)C)cc1 (centres undefined),-1.2,10.1,-13.4,0.1,105.7*,-14.9
Cc1ccc(CNc2cc(-c3nn4c(C)nnc4s3)ccc2C)s1,0.5,nt,33.5,2.5,0.6,nt
Nc1ncnc2c1nc(-c1ccccc1)n2[C@H]1O[C@@H](CO)[C@H](O)[C@H]1O,nt,15.9,17.0,nt,nt,nt
O=C(c1ccccc1)c1ccc2c(c1)OCCOCCOCCOCCO2,1.4,11.0,-3.4,3.2,28.9*,-14.5
Cc1c(N=C2N=C(NC(=O)Nc3ccc(Cl)cc3)c3ccccc32)c(=O)n(-c2ccccc2)n1C,-1.6,5.5,-1.9,-8.4,39.6*,3.8
COc1ccc(-c2[nH]ncc2N=Nc2cc(C)cc(C)c2)cc1,0.9,5.7,32.9,-24.1,37.8*,12.0
